“And” between values parts separate entries of the source, which are not always exact repeats. Equal values may be shown once. Records with an inconclusive call do not appear. Values without a mark were called inactive. The source made the active and inactive calls. The call rests on the fitted dose curve.
Target: Cytochrome P450 1A2 (Homo sapiens) (UniProt P05177)
Test: p450-cyp1a2 (AID 410);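 on activity change, negative = inhibition: -100% = full effect of reference inhibitor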
Conditions: recombinant CYP1A2, luciferin-ME demethylation, luminescence; series mostly up to 25.6 µM; activity change, negative = inhibition: at the top concentration
In short: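 20nM CYP1A2 with 100uM Luciferin-ME (at Km) in 100mM KPO4; compound preincubated 10 min, NADPH regeneration added, 60 min at room temperature. Luciferin quantified by luminescence after detection reagent; normalized to 57 uM furafylline.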
Potency means the concentration at half of the fitted maximal effect.

Cytochrome P450 1A2 (Homo sapiens), sequence (P05177 whole entry, looked up): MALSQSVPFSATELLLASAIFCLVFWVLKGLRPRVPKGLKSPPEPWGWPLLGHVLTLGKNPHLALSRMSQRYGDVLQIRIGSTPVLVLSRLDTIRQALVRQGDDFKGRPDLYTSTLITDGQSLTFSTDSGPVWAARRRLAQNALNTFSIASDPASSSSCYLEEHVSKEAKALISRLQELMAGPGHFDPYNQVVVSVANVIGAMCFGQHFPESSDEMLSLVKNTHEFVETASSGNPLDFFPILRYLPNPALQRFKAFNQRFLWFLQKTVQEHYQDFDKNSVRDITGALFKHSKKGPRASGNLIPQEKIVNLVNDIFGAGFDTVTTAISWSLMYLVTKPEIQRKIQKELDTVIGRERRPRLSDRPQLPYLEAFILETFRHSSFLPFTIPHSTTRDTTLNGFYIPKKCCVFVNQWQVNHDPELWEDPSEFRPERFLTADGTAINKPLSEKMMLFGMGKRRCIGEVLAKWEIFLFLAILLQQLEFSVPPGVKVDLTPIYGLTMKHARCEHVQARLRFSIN

SMILES	activity change, negative = inhibition	Potency
C[C@H]1[C@H](NC(=O)/C(=N/OC(C)(C)C(=O)O)c2csc(N)n2)C(=O)N1S(=O)(=O)O (stereo in doubt)	-4.3%	
CCCCOc1ccc(C(=O)CCN2CCCCC2)cc1		3.16 µM (active)
COc1cc(-c2ccc(=O)[nH]n2)ccc1OC(F)F		10 µM (active) and 5.01 µM (active) and 2.51 µM (active)
CCCCOc1cc(C(=O)NCCN(CC)CC)c2ccccc2n1		5.01 µM (active)
Oc1ccc(Cl)cc1Sc1cc(Cl)ccc1O		3.98 µM (active)
Cc1c(N(C)CS(=O)(=O)O)c(=O)n(-c2ccccc2)n1C	-11.5%	
C=C(CC)C(=O)c1ccc(OCC(=O)O)c(Cl)c1Cl	-13.9%	
CN1CCN(C(c2ccccc2)c2ccccc2)CC1	-3.6%	
OC(CCN1CCCCC1)(c1ccccc1)c1ccccc1		inactive
CC(=O)N(O)CCCCCNC(=O)CCC(=O)N(O)CCCCCNC(=O)CCC(=O)N(O)CCCCCN	-5.9%	
CC(=O)Oc1ccc(C(c2ccc(OC(C)=O)cc2)c2ccccn2)cc1	-15.5%	
Oc1ccc(O)cc1	-8.1% [at 57 µM]	
CCCn1c(=O)[nH]c(=O)c2[nH]cnc21	-1.3% [at 57 µM]	
Cc1cc(N)c2cc(NC(=O)Nc3ccc4nc(C)cc(N)c4c3)ccc2n1	-1.5% [at 11.4 µM]	
CN1CCN(CCCN2c3ccccc3Sc3ccc(S(=O)(=O)N(C)C)cc32)CC1		12.6 µM (active)
Cc1cc(=O)n(-c2ccccc2)n1C	-13%	
Oc1cc(O)c2c(c1)O[C@H](c1ccc(O)c(O)c1)[C@H](O)C2		inactive
CNCCC=C1c2ccccc2CCc2ccccc21		25.1 µM (active)

— PubChem BioAssay (NCATS)
